From PubChem BioAssay come the findings set out here.

In general, inhibition refers to the drop in the measured response relative to a control, in per cent.

Results filed as inconclusive are left out. Active and inactive are the calls of the source.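 How the source made its calls, unless noted: active means inhibition above the screen-wide mean plus 3 SD, about 51%; inactive means the rest.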

A short description of experiment [1]: yeast TOR pathway RPL19A-GFP modulators, primary screen, cell-based, S. cerevisiae, multiplex flow cytometry (AID 1862; in the data active means percent of DMSO control GFP below about 86%;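 further: lower values mimic rapamycin by blocking the RPL19A rise seen in DMSO cells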). The following applies: S. cerevisiae RPL19A-GFP strain, flow cytometry fluorescence, 3 h; at 10 µM; stronger effect = lower value. For orientation: A flow cytometer gives signals particle by particle.
Experiment [2] is described as follows: modulators of MEP2-GFP levels in yeast, primary screen, S. cerevisiae, multiplex flow cytometry (AID 1867;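 active means GFP response, as percent of the DMSO control, above the screen-wide mean plus 3 SD, about 139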;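 further: median GFP channel fluorescence of barcode-gated MEP2-GFP cells measured by flow cytometry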). The following applies: S. cerevisiae MEP2-GFP strain, 3 h, at 10 µM, stronger effect = higher value, 100% means same as DMSO wells.
A short description of experiment [3]: modulators of CIT2-GFP expression in yeast, primary screen, S. cerevisiae, GFP fusion, multiplex flow cytometry (AID 1870;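 active means percent response above a set limit, the screen-wide mean plus 3 SD, cut at about 130% in these data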;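 further: barcoded CIT2-GFP strain pooled with four other GFP strains with rapamycin as positive control; median GFP fluorescence per well over plate mean of DMSO wells so 100% = DMSO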). Conditions: 3 h, at 10 µM, stronger effect = higher value.
Experiment [4] is described as follows: modulators of LAP4-GFP expression in yeast, primary screen, S. cerevisiae, multiplex flow cytometry (AID 1873;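 active means GFP signal, as percent of the solvent control, above the screen mean plus 3 SD, about 149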). Conditions: 3 h, at 10 µM, stronger effect = higher value.
Experiment [5] can be described thus: modulators of AGP1-GFP expression in yeast TOR pathway, primary screen, cell-based, multiplex flow cytometry, S. cerevisiae (AID 1887;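 active means GFP signal above the screen-wide mean plus 3 SD, that is over about 124.5% of the solvent control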;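 further: AGP1-GFP fusion strain of S. cerevisiae within a five-strain barcoded multiplex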). The following applies: 3 h, at 10 µM, stronger effect = higher value.
The nature of experiment [6]: inhibitors of CD8+ T cell-vesicle binding, pilot screen, LFA-1/ICAM-1 modulator project, MLPCN validation set, flow cytometry (AID 2523;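 active means response below a set limit, under 55% cells CD8-positive and vesicle-bound, and CD8 cells' 90th-percentile brightness under 279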;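 on vesicle binding response: mean PE anti-B7-1 fluorescence of CD8+ cells relative to row control; 100% = QL9-loaded vesicles with DMSO vehicle in the same plate row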). The following applies: 2C mouse CD8+ T cells, at 7 µM, stronger effect = lower value; double positive events: measured here: CD8+/vesicle+ event percentage.
Experiment [7] addresses Integrin beta-1 (Homo sapiens) + Integrin alpha-4 (Homo sapiens) (UniProt P13612+P05556). In words: inhibition of HUTS-21 binding to VLA-4, pilot screen, VLA-4 allosteric modulator project, U937 cells, HUTS-21 mAb, flow cytometry, validation set (AID 2674;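 active means inhibition above 50%, about 3 SD of the validation set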;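 further: antibody binding induced by the VLA-4 ligand LDV present at three times its Kd; 0% = LDV ligand with antibody and no compound and 100% = antibody without LDV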). The following applies: HUTS-21 LIBS mAb binding, at 6.7 µM, stronger effect = higher value, binding induced by LDV ligand.
The nature of experiment [8]: superoxide lowering in aged yeast cells, pilot screen, validation compound set (AID 2706;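 active means superoxide response below 65% of plate, a cut near 3 SD across the whole screen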;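 further: yeast exposed to compound for one week at 30 degrees C before staining; 100% = mean of all compound wells on the same plate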). The following applies: S. cerevisiae aging, superoxide DHE fluorescence; at 10 µM; stronger effect = lower value.
In experiment [9] the target is Beta-adrenergic receptor kinase 1 (Homo sapiens) (UniProt P25098). In words: GRK2 binders displacing RNA aptamer, biochemical, validation, human GRK2, bead flow cytometry (AID 488806;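 active means aptamer binding inhibition above 30%, about 3 SD of noise from non-fluorescent compounds; inactive means inhibition at or below 30%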). The following applies: bead-bound GRK2, FAM-aptamer displacement, at 10 µM, stronger effect = higher value.
Sequence of Beta-adrenergic receptor kinase 1 (Homo sapiens) (P25098 whole entry, looked up): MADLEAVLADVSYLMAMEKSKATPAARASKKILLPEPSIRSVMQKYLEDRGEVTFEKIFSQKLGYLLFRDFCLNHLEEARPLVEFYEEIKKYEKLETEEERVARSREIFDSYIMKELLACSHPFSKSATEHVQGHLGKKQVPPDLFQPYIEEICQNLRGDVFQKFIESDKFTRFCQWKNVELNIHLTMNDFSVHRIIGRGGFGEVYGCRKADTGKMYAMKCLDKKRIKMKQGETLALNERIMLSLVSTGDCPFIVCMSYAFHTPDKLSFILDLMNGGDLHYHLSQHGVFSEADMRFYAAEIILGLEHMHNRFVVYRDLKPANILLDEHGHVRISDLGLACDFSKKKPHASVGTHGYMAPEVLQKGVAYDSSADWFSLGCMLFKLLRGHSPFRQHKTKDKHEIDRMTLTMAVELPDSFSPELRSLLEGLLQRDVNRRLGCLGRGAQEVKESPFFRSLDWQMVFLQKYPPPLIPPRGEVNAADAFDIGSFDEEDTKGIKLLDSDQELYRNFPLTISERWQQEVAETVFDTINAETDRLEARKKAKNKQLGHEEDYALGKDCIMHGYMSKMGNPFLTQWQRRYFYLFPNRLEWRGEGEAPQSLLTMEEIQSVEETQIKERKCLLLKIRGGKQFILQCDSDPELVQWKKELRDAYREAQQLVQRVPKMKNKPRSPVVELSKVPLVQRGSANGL
The target of experiment [10] is Beta-2 adrenergic receptor (Homo sapiens) (UniProt P07550). The experiment in a line: beta2AR agonists driving receptor internalization, pilot screen, cell-based, FAP fluorogen, flow cytometry, validation set (AID 504459;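 active means percent response above 42, roughly 3 SD of non-fluorescent test compounds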;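 further: agonist-driven loss of surface beta2AR via internalization measured by FAP dye flow cytometry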). Conditions: Am2.2-beta2AR cells, FAP surface receptor flow cytometry; at 10 µM; stronger effect = higher value.
Sequence of Beta-2 adrenergic receptor (Homo sapiens) (P07550 whole entry, looked up): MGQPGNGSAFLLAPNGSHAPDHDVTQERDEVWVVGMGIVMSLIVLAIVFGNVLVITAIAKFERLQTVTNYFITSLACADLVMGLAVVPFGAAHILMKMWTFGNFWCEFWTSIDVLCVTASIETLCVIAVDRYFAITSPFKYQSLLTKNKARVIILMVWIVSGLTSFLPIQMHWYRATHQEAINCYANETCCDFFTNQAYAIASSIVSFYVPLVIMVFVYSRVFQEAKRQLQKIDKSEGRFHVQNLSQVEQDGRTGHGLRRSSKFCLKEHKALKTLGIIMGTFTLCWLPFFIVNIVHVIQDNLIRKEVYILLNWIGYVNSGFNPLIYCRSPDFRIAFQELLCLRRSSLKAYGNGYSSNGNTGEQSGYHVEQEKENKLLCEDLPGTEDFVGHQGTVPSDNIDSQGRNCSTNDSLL
Experiment [11] addresses AP-2 complex subunit beta (Homo sapiens) (UniProt P63010). The experiment in a line: inhibitors of arrestin peptide binding to AP2, pilot screen, biochemical, validation set, GST-AP2 beads, flow cytometry (AID 504541;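 active means inhibition above 54%, about 3 SD of non-fluorescent compounds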;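 further: AP2 carries R879A mutation and is captured from E. coli lysate; bead-bound FITC arrestin peptide fluorescence measuring arrestin peptide binding to AP2; 0% = DMSO wells and 100% = excess unlabeled arrestin peptide control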). The following applies: FITC arrestin peptide, at 10 µM, stronger effect = higher value, AP2 beta2 appendage fragment, R879A mutant.
A short description of experiment [12]: yeast V-ATPase proton transport modulators, S. cerevisiae, pHLuorin, HTS validation (AID 504600; in the data active means response above about 15%;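 further: plate controls were DMSO for no effect and reference compound for full effect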). Conditions: S. cerevisiae pHLuorin cytosolic pH, at 10 µM, stronger effect = higher value.
Experiment [13] concerns anti-desmoglein-3 scFv antibody binding to human DSG3. The experiment in a line: inhibitors of anti-DSG3 scFv binding to DSG3, pilot screen, biochemical, validation compound set, bead-based, flow cytometry (AID 588368;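 active means binding below the plate cutoff, the plate median minus 3 SD, with a reading above zero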;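 further: signal is the median channel fluorescence of bead-bound GFP antibody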). Conditions: Protein G beads, DSG3-Fc, scFv-GFP binding, at 10 µM, stronger effect = lower value.
The nature of experiment [14]: inhibitors of fungal efflux pumps CDR1, CDR2, MDR1, pilot screen, validation compound set, multiplex, phenotypic (AID 588506;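 active means efflux inhibition above 0.42, the validation set average plus 4 SD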;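 further: Nile Red retained in cells so higher fluorescence means more efflux inhibition; 0 = negative control wells and 1 = enniatin B 25 µM full block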). The following applies: S. cerevisiae pump-expressing triplex, Nile Red efflux flow cytometry; at 10 µM; stronger effect = higher value; the pumps come from Candida albicans.
The target in experiment [15] is ATP-binding cassette sub-family B member 6 (Homo sapiens) (UniProt Q9NP58). The experiment in a line: ABCB6 transporter inhibitors, pilot screen, K562-ABCB6 cells, flow cytometry, validation set (AID 588550).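 Further: 0% = DMSO wells and 100% = benzethonium chloride 70 µM positive control.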 The following applies: K562-ABCB6 porphyrin accumulation, 1 h, at 10 µM, stronger effect = higher value.
Sequence of ATP-binding cassette sub-family B member 6 (Homo sapiens) (Q9NP58 whole entry, looked up): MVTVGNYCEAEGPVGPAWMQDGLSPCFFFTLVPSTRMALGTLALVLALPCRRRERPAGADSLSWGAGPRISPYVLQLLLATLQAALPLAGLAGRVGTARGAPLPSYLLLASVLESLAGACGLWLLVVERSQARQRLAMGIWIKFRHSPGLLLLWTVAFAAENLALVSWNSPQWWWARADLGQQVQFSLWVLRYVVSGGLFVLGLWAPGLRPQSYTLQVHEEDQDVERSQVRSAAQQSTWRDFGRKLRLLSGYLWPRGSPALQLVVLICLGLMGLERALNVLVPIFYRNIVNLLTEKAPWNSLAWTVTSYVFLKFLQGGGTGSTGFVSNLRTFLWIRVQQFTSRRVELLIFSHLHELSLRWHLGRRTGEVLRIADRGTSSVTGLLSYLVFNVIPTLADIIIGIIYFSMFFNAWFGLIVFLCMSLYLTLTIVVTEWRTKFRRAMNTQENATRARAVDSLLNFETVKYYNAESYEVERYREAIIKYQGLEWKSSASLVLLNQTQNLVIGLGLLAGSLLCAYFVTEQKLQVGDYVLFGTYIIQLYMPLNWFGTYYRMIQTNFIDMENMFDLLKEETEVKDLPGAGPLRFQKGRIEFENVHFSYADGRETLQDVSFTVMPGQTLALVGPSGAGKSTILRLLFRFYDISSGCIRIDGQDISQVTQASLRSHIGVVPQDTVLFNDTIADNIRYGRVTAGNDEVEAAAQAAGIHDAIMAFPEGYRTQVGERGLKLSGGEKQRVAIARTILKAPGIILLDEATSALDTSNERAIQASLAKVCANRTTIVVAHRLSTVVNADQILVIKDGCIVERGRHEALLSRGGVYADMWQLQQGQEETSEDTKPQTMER
A short description of experiment [16]: promoters of myeloid differentiation in arrested cells, primary screen, cell-based, GFP/MAC1 double positive, flow cytometry, validation set (AID 588685;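 active means differentiation response of at least 50%, scaled between solvent and reference control, from cells with both markers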;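 further: compound exposure lasts four days before antibody staining and flow analysis; 0% = DMSO wells and 100% = 5 µM fulvestrant positive control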). The following applies: ER-HoxA9 marrow cells, stronger effect = higher value, normalized: vehicle 0, fulvestrant 100.

Sequence of AP-2 complex subunit beta (Homo sapiens) (P63010 whole entry, looked up, the tested form may be a part, one chain of several): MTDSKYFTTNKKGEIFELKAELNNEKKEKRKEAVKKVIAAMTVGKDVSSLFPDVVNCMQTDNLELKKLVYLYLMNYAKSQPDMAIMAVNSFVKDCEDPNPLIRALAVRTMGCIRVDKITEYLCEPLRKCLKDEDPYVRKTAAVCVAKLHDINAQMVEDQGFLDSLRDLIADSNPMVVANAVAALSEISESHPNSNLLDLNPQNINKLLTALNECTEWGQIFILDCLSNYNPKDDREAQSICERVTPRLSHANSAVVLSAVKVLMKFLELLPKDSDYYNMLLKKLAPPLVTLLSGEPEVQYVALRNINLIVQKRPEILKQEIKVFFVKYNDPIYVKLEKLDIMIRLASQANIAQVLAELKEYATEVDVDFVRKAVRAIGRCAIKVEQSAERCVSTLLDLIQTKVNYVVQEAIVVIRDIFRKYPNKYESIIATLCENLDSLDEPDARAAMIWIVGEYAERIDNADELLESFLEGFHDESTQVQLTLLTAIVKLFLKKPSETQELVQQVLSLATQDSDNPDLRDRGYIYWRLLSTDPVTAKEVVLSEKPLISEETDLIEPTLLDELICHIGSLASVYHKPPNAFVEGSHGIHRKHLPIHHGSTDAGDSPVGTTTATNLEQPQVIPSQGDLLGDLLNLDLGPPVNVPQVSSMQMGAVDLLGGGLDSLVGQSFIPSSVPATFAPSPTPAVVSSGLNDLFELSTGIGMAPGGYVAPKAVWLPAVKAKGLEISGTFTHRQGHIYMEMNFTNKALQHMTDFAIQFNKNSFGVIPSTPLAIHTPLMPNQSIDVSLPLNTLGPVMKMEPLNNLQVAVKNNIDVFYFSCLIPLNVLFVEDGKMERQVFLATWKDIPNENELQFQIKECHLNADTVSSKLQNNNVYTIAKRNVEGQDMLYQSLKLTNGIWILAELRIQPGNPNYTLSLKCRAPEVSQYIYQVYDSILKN
Sequence of Integrin beta-1 (Homo sapiens) + Integrin alpha-4 (Homo sapiens) (P05556 whole entry, looked up): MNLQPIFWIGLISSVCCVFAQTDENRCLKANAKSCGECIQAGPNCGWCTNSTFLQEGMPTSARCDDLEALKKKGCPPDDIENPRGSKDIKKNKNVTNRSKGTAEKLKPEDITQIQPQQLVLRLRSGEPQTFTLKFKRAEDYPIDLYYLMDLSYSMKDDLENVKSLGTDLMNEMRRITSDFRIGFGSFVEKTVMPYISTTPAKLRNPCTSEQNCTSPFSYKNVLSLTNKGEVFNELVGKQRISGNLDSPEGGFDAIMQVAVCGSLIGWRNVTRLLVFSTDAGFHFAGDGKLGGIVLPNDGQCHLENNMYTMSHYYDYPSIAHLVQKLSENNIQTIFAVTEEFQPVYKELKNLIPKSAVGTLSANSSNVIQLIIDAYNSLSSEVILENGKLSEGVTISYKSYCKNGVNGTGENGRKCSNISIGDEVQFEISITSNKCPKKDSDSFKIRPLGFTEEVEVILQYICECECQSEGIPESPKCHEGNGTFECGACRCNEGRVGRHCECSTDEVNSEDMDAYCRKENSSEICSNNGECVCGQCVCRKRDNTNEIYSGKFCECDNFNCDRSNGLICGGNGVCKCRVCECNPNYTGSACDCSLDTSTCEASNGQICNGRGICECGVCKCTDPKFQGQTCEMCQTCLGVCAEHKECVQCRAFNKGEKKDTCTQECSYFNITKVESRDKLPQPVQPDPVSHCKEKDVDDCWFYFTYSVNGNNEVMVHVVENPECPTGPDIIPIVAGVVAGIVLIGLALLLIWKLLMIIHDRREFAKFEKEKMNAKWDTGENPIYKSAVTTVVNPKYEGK
Sequence of Integrin beta-1 (Homo sapiens) + Integrin alpha-4 (Homo sapiens) (P13612 whole entry, looked up): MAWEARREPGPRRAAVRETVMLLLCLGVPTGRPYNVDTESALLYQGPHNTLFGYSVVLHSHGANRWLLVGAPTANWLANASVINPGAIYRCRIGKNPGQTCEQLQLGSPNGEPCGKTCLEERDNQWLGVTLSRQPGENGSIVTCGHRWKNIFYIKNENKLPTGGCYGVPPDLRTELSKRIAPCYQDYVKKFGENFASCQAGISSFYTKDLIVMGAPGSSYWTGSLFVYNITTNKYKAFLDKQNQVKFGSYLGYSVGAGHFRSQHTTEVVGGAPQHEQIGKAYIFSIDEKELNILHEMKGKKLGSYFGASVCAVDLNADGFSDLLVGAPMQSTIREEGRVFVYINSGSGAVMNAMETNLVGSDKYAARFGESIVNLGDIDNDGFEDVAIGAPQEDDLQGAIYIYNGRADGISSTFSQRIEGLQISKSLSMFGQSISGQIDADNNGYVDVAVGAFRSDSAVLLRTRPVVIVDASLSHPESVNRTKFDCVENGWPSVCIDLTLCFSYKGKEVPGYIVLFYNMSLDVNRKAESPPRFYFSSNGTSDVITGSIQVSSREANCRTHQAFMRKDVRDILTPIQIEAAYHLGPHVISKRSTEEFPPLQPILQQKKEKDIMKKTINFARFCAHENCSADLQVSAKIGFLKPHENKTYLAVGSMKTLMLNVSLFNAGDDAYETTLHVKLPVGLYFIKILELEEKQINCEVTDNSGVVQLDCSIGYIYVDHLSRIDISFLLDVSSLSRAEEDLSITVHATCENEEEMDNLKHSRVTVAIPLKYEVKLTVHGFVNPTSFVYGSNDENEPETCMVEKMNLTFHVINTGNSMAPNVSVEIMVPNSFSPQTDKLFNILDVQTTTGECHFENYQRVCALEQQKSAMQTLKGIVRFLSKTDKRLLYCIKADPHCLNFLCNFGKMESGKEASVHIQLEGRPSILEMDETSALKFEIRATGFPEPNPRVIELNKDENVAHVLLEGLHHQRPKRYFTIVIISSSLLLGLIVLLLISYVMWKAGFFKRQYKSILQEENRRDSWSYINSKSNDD

On to `O=C(O)CCCN1C(=O)NC2NC(=O)NC21` (stereo not drawn), for which, in [1], the percent of DMSO control GFP is 103% (inactive). The GFP response vs DMSO in [2] was 114% (inactive); in [4] it was 86.1% (inactive). The percent response of DMSO control in experiment [3] is 101% (inactive). Besides, the GFP response, % of DMSO in [5] is 97.5% (inactive). Further, in experiment [6], the double positive events came to 64.9%. Besides, the vesicle binding response in [6] is 914% (inactive). Moreover, the inhibition was -1.49% (inactive) in experiment [7], 35.1% (inactive) in [11] and 25% (inactive) in experiment [15]. Moreover, the superoxide response (% of plate) in experiment [8] was 106% (inactive). Also, the aptamer binding inhibition in experiment [9] is 3% (inactive). In addition, the response in experiment [10] is 0.46% (inactive); in experiment [12], -1.41% (inactive). The binding (% of control) in experiment [13] is 98.4% (inactive). The efflux inhibition (fraction of control) in [14] is -0.04 (inactive). In experiment [16], the differentiation response was 33.5% (inactive).

In the case of `CCOc1ccc(N2C(=O)CNC2=S)cc1`, the percent of DMSO control GFP in experiment [1] is 106% (inactive). For the same molecule, the figures for the GFP response vs DMSO in [2] and in [4] were 106% (inactive) and 110% (inactive), respectively. Besides, in [3], the percent response of DMSO control was 105% (inactive). The GFP response, % of DMSO in experiment [5] was 109% (inactive). In [6], this molecule yielded a double positive events of 66.1%. Moreover, the vesicle binding response in [6] was 202% (inactive). Further, the inhibition in experiment [7] is -0.27% (inactive); in experiment [11], 11.9% (inactive); in [15], -4% (inactive). Moreover, the superoxide response (% of plate) in [8] is 105% (inactive). Further, the aptamer binding inhibition in experiment [9] was 2% (inactive). Also, the values for the response in experiment [10] and in experiment [12] were -17.9% (inactive) and -2.61% (inactive), respectively. In experiment [13], the binding (% of control) is 106% (inactive). In addition, the efflux inhibition (fraction of control) in experiment [14] was -0.09 (inactive). Moreover, the differentiation response in [16] was 3.88% (inactive).

Regarding `C[C@]12CC[C@@H]3c4ccc(O)cc4CC[C@H]3[C@@H]1CC[C@@H]2OC(=O)CCC(=O)O`, the percent of DMSO control GFP in experiment [1] is 102% (inactive). In addition, the GFP response vs DMSO in [2] is 103% (inactive); in experiment [4] it was 127% (inactive). In [3], the percent response of DMSO control was 91.3% (inactive). The GFP response, % of DMSO in [5] was 98.6% (inactive). In addition, in [6], the double positive events turned out to be 62.4%. For the same molecule, the vesicle binding response in experiment [6] was 223% (inactive). In addition, the inhibition in experiment [7] is -15.8% (inactive); in experiment [11] it was 50.5% (inactive); in experiment [15] it was -12% (inactive). The superoxide response (% of plate) in [8] is 86% (inactive). The aptamer binding inhibition in experiment [9] is -7% (inactive). The response was 3.34% (inactive) in [10] and -4.55% (inactive) in [12]. The binding (% of control) in experiment [13] is 105% (inactive). The efflux inhibition (fraction of control) in experiment [14] was 0.46 (active). Moreover, the differentiation response in experiment [16] was 42.2% (inactive).

For the molecule `CC(=O)N1CCN2C(=O)C1CCCC(=O)c1cc(C(C)C)ccc12` (stereo not drawn), the percent of DMSO control GFP in experiment [1] is 99.5% (inactive). In addition, the GFP response vs DMSO was 90.8% (inactive) in [2] and 82.8% (inactive) in [4]. In experiment [3], the percent response of DMSO control is 103% (inactive). Also, the GFP response, % of DMSO in experiment [5] was 91.2% (inactive). In addition, in experiment [6], the double positive events was found to be 55.3%. In addition, in [6], the vesicle binding response was 234% (inactive). The inhibition in [7] was -4.52% (inactive); in [11], -5.05% (inactive); in experiment [15] it was 9% (inactive). Further, the superoxide response (% of plate) in experiment [8] was 94.5% (inactive). For the same molecule, the aptamer binding inhibition in [9] was 6% (inactive). Further, the response is 0.52% (inactive) in experiment [10] and 0.04% (inactive) in experiment [12]. Also, the binding (% of control) in [13] is 103% (inactive). The efflux inhibition (fraction of control) in [14] is -0.24 (inactive). In [16], the differentiation response was 20% (inactive).
